This passage reports growth results from PubChem BioAssay (NCI).

This is part of a sample that, as a whole, favours compounds with a hit. Of some 83,000 tested, about 20% had one in any assay.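 The endpoint reported here, percent growth, reads 100 for growth as untreated, 0 for no net growth and -100 for all cells dead.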 Values without a mark were called inactive. Active and inactive are the calls of the source.

The test system of the assay is SK-MEL-2 melanoma. Put plainly: NCI-60 one-dose screen, 48 h (100 = growth as untreated, 0 = no growth, -100 = all killed). The note with it: 10 µM. Here is the method: Growth inhibition of the SK-MEL-2 human tumor cell line is measured as a screen for anti-cancer activity. Cells are grown in 96 well plates and exposed to the test compound for 48 hours. Compounds are tested at a single concentration, which is 10^-5 M for most compounds. The reported endpoint is percent growth (GI% or GIPRCNT), where numbers from 0 - 100% represent growth inhibition, and numbers from -100% - 0 represent cell death. For example, a value of 40 represents 60% growth inhibition. A value of 0 means no net growth occurred over the course of the experiment. A value of -40 indicates 40% of cells at the beginning of the experiment died by the end of the experiment. A value of -100 means all cells are dead at the end of the experiment.
NCI-60 Human Tumor Cell Lines Screen was performed using the standard one-dose NCI protocol, which is described in more detail at https://dtp.cancer.gov/discovery_development/nci-60/default.htm.
Compounds with GIPRCNT values below 10 were considered active. Activity score was based on GIPRCNT using the following formula: […]
Score is 0 for GIPRCNT values of 100 or above, 50 for GIPRCNT values of 0, and 100 for GIPRCNT values of -100.
On to `Cc1noc(C)c1-c1ccc2nc(NC(=O)[C@H]3CCN(C#N)C3)cn2c1`, for which the growth is 74.1%.
Next, `COc1cc(-c2nc3ccc(C)cc3[nH]2)ccc1OCC(=O)N=Nc1c(O)[nH]c2ccccc12`: -52.9% (active).
For `COC(=O)[C@]12CC[C@@H](C)[C@H](C)[C@@H]1C1=CC[C@@H]3[C@@]4(C)CC(=O)[C@H](O)[C@@](C)(CO)[C@@H]4C(=O)C[C@@]3(C)[C@]1(C)CC2`, the growth is -4.44% (active).
The figure for `COc1ccc(C(=O)c2sc3nc(-c4cccs4)ccc3c2N)cc1OC` is 15.7%; for `COc1cc(-c2cc(/C=C/C(C)=O)[nH]n2)cc(OC)c1OC` it is 87.2%.
Take `CCOC(=O)c1ccc(NC(=O)Nc2nncs2)cc1`: the growth was 37.4%.
Consider `Fc1cc(-c2ncc(-c3cc(F)c(F)c(F)c3)c(NC3CCCCCC3)n2)cc(F)c1F`, for which the growth is 111%.
The figure for `O=c1ccc2nc(-c3ccccc3)nn(-c3ccccc3)c-2c1` is 44.9%; for `C=C1C(=O)O[C@H]2[C@H]1CC/C(COC(=O)OCCCCCOC(=O)OC/C1=C/CC[C@@]3(C)O[C@H]3[C@H]3OC(=O)C(=C)[C@@H]3CC1)=C\CC[C@@]1(C)O[C@@H]21` it is -30% (active); for `CCCCCCCCCCCCc1ccc(C(=O)/C=C/C(=O)O)cc1` it is 93.1%.
In the case of `CN1/C(=C\C(I)C(I)C2=[N+](C)c3ccccc3C2(C)C)C(C)(C)c2ccccc21` (stereo not given), the growth is -13% (active).
With `CCCCn1c(=O)[nH]c(N)c(C(c2ccc(Cl)cc2)c2c(N)[nH]c(=O)n(CCCC)c2=O)c1=O`, the growth is 6.4% (active).
Next, `O=C1/C(=C/c2ccc(O)cc2O)N=C2SCCCN12`: 109%.
Next, `CN(C)c1ccc2c(c1)OC(N)=C(C#N)C2c1ccc2c(c1)CCO2` (stereo not given): 32.1%; `OC(CNC1CCCC1)Cn1c2ccccc2c2ccccc21` (stereo not given): 48.9%.
Regarding `CCc1c(C)[nH]c(=O)c(C(N)=O)c1C#N`, the growth is 96.3%.
Next, `Nc1cc(O)cc(O)c1`: 98.7%; `Nc1ccccc1NC(=O)CCCCCCC(=O)Nc1ccc2c(c1)/C(=C/c1ccc[nH]1)C(=O)N2`: -1.9% (active).
Next, `O=C(Nc1ccc(OCc2nnc(-c3ccccc3)o2)c(F)c1)Nc1ccc(Cl)c(Cl)c1`: 72.9%; `CCOC(=O)C(=O)Cc1cccnn1`: 103%.
Next, `COc1c(-c2c3sc(=O)[nH]c3nc3c2c(=O)[nH]n3C(C)C)cc2c(c1OC)OCO2`: 85.3%; `C/C(=N\NC(=O)c1sc(=S)n(C)c1N)c1cc2ccccc2o1`: 74.4%; `CC(CNC(Cc1ccccc1)c1ccccc1)NC(Cc1ccccc1)c1ccccc1` (stereo not given): 73.3%.
As to `CCOC(=O)Cn1nnc(-c2ccc(OCc3ccccc3F)cc2)n1`, the growth is 100%.
Next, `Cc1cc(C(C)(C)CC(C)(C)C)ccc1OCCOCC[N+](C)(C)Cc1ccccc1`: -34.2% (active).
Next, `O=[N+]([O-])c1ccc(-c2nc(-c3ccccc3)c(-c3ccccc3)n2-c2ccccc2)cc1`: -38.1% (active); `CS(=O)(=O)Nc1ccc(OCc2nnc(-c3ccc(Cl)cc3)o2)c(F)c1`: 112%.
Next, `COc1cccc2c1C(=O)c1c(O)c3c(c(O)c1C2=O)C[C@@](O)(C(=O)COC(=O)c1cccnc1)C[C@@H]3OC1CC(N)C(O)C(C)O1` (stereo not given in full): -71.1% (active); `COc1ccc(Cn2cc3c(c2-c2cc(OC)c(OC)c(OC)c2)CCc2cnoc2-3)cc1N`: 37.1%.
Regarding `Cc1cccc2c(Nc3ccc(NS(C)(=O)=O)cc3)c3ccc([N+](=O)[O-])cc3nc12`, the growth is -19.1% (active).
As to `O=C(CCc1ccccc1)N1CCN(C(=O)CCc2ccccc2)CC1`, the growth was 104%.
The figure for `CC(=O)OC1Oc2ccccc2-c2oc(=O)c(-c3cc(=O)oc4cc(O)ccc34)cc21` (stereo not given) is 87.3%.
The figure for `CC(=O)Nc1ccc(Sc2ccc(NC(C)=O)cc2)cc1` is 98.9%; for `CNCCCNCCCN1C(=O)c2ccc3c4c(ccc(c24)C1=O)C(=O)N(CCCNCc1ccccc1OC)C3=O` it is -49.9% (active); for `CCCCCCCOc1cccc(/C=C2/C(=O)N=C3SCCCN32)c1` it is 83%.
`CC(=O)[C@H]1CC[C@H]2[C@@H]3CC[C@@H]4CC=C(C=O)C[C@]4(C)[C@H]3CC[C@]12C`: the growth is 99.3%.
As to `CCOC(=O)/C(C#N)=C(/C)C1CC1`, the growth was 111%.
Next, `N#Cc1c(-c2ccccc2)nc(SCC(=O)N2CCOCC2)[nH]c1=O`: 107%.
The figure for `C/C(=N\NC(=S)N1CCCC1)c1ccccn1` is 13.8%; for `C=CCc1cc(Nc2c3ccc(Cl)cc3nc3ccc(OC)cc23)cc(CN(CC)CC)c1O` it is 18.5%.
